# Laboratory results reported in PubChem BioAssay (EPA / NIEHS).
# Inconclusive results are not listed. Active and inactive are the calls of the source. Rule for the calls, unless noted: active = hit-call score of the fitted dose curve at least 0.9, where 1 is the maximum; inconclusive = response in the unintended direction; inactive = score below 0.9.
# Legend:
# [1] = molecular target: Cytochrome P450 2C19 (Homo sapiens) (UniProt P33261); assay: NVS_ADME_hCYP2C19: NovaScreen (NVS) CYP450-related Enzyme Activity (ADME) Assay for human CYP2C19 (AID 2283113);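 for AC50: potency for inhibition seen as loss of fluorescent signal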
# Procedure, shortened: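 Chemicals first screened in duplicate at 10 uM against recombinant human enzyme produced in insect cells; confirmed actives then run as concentration series. Fluorogenic substrate turnover read by fluorescence after 1 h, normalised to acetonitrile.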
# [2] = molecular target: human CYP2C9, CYP2C9 (gene 1559) (UniProt P11712); assay: NVS_ADME_hCYP2C9: NovaScreen (NVS) CYP450-related Enzyme Activity (ADME) Assay for human CYP2C9 (AID 2283108)
# human CYP2C9, CYP2C9 (gene 1559), sequence (P11712 whole entry, looked up): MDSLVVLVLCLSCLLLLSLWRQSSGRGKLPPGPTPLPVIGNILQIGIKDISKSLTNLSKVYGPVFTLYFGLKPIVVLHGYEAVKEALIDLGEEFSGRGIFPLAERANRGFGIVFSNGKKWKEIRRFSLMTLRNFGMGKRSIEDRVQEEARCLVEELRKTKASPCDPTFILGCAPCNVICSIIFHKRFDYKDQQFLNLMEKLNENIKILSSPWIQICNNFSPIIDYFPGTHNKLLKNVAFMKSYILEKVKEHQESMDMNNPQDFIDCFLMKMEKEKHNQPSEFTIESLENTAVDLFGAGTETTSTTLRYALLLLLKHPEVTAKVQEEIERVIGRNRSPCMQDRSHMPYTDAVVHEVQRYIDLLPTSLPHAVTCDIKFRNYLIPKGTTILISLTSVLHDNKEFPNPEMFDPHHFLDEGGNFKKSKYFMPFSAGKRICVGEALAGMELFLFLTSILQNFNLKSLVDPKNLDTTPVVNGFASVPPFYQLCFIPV
# Procedure, shortened: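 Recombinant human CYP2C9 expressed in SF9 cells, fluorogenic substrate, fluorescence read 0.75 h after dosing. Chemicals first run in duplicate at 10 uM, with actives followed in concentration series; loss of signal versus acetonitrile baseline.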
# [3] = molecular target: Cytochrome P450 3A4 (Homo sapiens) (UniProt P08684); assay: NVS_ADME_hCYP3A4: NovaScreen (NVS) CYP450-related Enzyme Activity (ADME) Assay for human CYP3A4 (AID 2283110)
# Cytochrome P450 3A4 (Homo sapiens), sequence (P08684 whole entry, looked up): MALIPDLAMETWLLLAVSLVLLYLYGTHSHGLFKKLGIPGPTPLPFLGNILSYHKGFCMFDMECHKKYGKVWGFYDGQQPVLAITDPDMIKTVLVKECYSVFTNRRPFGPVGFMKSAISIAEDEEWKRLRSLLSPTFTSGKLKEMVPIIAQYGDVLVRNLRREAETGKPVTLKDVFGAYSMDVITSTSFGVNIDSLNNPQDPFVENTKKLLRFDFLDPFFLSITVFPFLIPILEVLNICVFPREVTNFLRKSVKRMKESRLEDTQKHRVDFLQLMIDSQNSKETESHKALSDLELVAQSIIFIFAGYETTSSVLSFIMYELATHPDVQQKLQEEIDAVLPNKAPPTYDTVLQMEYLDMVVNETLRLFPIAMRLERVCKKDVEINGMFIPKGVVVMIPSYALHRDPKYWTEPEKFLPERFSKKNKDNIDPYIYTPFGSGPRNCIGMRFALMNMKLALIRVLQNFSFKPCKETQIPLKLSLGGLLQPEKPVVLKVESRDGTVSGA
# Procedure, shortened: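 Cell-free recombinant enzyme expressed in insect cells; fluorescent substrate turnover read after 0.33 h, acetonitrile as negative control. Primary screen in duplicate at 10 uM, actives then tested in concentration series.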
# [4] = molecular target: rat CYP2A1, Cyp2a1 (gene 24894) (UniProt P11711); assay: NVS_ADME_rCYP2A1: NovaScreen (NVS) CYP450-related Enzyme Activity (ADME) Assay for rat CYP2A1 (AID 2283114; active = hit-call score of the fitted dose curve at least 0.9, where 1 is the maximum; inactive = score below 0.9)
# rat CYP2A1, Cyp2a1 (gene 24894), sequence (P11711 whole entry, looked up): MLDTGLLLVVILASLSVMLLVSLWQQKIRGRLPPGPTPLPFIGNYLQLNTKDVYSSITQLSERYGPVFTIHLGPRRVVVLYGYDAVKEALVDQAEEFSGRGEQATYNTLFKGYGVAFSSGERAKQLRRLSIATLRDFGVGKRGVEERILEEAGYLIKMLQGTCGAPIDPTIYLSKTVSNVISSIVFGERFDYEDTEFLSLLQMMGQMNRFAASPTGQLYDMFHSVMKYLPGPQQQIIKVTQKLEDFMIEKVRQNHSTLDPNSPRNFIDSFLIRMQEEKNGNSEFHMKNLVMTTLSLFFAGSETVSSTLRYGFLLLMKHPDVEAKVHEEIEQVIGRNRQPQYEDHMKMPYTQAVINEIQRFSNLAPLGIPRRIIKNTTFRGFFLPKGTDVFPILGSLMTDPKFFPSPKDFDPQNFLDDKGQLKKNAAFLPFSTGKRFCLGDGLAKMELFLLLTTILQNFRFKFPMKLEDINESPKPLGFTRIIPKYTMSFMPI
# Procedure, shortened: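 Recombinant rat CYP2A1, cell-free, fluorogenic substrate turnover read by fluorescence intensity 0.75 h after dosing. Primary screen at 10 uM in duplicate; actives rerun as concentration-response up to 20 uM; loss of signal versus acetonitrile control.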
# rat CYP2B1, gene 24300 = assay: NVS_ADME_rCYP2B1: NovaScreen (NVS) CYP450-related Enzyme Activity (ADME) Assay for rat CYP2B1 (AID 2283117)
# Procedure, shortened: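 Recombinant rat CYP2B1 with fluorogenic substrate, read at 0.75 h. Primary screen in duplicate at 10 uM; compounds meeting threshold (e.g., 30% inhibition) re-run in concentration-response up to 20 uM. Fitted against acetonitrile control.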
# rat CYP3A1, gene 25642 = assay: NVS_ADME_rCYP3A1: NovaScreen (NVS) CYP450-related Enzyme Activity (ADME) Assay for rat CYP3A1 (AID 2283126)
# Procedure, shortened: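 Cell-free recombinant CYP assay with fluorescent substrate, read 0.5 h after dosing. Screened at 10 uM in duplicate, hits at up to 20 uM in concentration-response; loss of signal versus acetonitrile baseline.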
# [5] = molecular target: rat CYP3A2, Cyp3a2 (gene 266682) (UniProt P05183); assay: NVS_ADME_rCYP3A2: NovaScreen (NVS) CYP450-related Enzyme Activity (ADME) Assay for rat CYP3A2 (AID 2283128)
# rat CYP3A2, Cyp3a2 (gene 266682), sequence (P05183 whole entry, looked up): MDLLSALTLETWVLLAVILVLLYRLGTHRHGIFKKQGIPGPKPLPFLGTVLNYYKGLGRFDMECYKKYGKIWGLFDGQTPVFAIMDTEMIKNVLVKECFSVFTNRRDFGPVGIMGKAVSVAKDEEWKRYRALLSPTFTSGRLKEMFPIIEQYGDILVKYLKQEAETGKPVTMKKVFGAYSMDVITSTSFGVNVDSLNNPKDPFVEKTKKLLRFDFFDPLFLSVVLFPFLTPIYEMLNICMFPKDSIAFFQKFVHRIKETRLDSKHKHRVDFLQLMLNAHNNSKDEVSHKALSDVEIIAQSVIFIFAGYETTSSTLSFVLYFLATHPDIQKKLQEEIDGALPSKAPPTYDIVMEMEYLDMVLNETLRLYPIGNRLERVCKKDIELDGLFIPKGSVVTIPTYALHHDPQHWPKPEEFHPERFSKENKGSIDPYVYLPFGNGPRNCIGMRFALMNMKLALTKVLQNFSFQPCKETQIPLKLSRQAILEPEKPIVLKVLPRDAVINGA
# Description: (§1) NVS_ADME_rCYP3A2 is a biochemical, single-readout assay that uses extracted gene-proteins in a cell-free assay. Measurements were taken 0.5 hour after chemical dosing in a 96-well plate.NVS_ADME_rCYP3A2 is one of one assay component(s) measured or calculated from the NVS_ADME_rCYP3A2 assay. It is designed to make measurements of enzyme activity, a form of enzyme reporter, as detected with fluorescence intensity signals by Fluorescence technology.Data from the assay component NVS_ADME_rCYP3A2 was analyzed into 1 assay endpoint. This assay endpoint, NVS_ADME_rCYP3A2, was analyzed in the positive analysis fitting direction relative to Acetonitrile as the negative control and baseline of activity. Using a type of enzyme reporter, loss-of-signal activity can be used to understand changes in the enzymatic activity as they relate to the gene Cyp3a2. Furthermore, this assay endpoint can be referred to as a primary readout, because this assay has produced multiple assay endpoints where this one serves a enzymatic activity function. To generalize the intended target to other relatable targets, this assay endpoint is annotated to the cyp intended target family, where the subfamily is xenobiotic metabolism. […]
# [6] = molecular target: rat CYP1A2, Cyp1a2 (gene 24297) (UniProt P04799); assay: NVS_ADME_rCYP1A2: NovaScreen (NVS) CYP450-related Enzyme Activity (ADME) Assay for rat CYP1A2 (AID 2283115)
# rat CYP1A2, Cyp1a2 (gene 24297), sequence (P04799 whole entry, looked up): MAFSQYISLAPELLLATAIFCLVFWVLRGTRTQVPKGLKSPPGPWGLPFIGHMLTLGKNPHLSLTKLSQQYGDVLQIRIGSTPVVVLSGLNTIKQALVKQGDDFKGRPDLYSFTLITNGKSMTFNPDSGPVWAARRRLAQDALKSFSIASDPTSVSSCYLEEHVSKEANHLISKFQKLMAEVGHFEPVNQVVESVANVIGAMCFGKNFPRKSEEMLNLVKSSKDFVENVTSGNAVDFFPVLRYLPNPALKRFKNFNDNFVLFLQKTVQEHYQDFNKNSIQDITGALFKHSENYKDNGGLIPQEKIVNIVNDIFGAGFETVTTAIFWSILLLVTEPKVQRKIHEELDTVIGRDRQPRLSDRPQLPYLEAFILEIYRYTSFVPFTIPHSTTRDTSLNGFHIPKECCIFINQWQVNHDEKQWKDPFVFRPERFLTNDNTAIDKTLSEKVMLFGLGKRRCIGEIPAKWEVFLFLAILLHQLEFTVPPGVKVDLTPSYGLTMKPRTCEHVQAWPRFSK
# Description: as §1, with “NVS_ADME_rCYP1A2” for “NVS_ADME_rCYP3A2”, “1” for “0.5”, “plate.NVS_ADME_rCYP1A2” for “plate.NVS_ADME_rCYP3A2”, “NVS_ADME_rCYP1A2,” for “NVS_ADME_rCYP3A2,”, “Cyp1a2.” for “Cyp3a2.”
# [7] = molecular target: human CYP4F12, CYP4F12 (gene 66002) (UniProt Q9HCS2); assay: NVS_ADME_hCYP4F12: NovaScreen (NVS) CYP450-related Enzyme Activity (ADME) Assay for human CYP4F12 (AID 2283111)
# human CYP4F12, CYP4F12 (gene 66002), sequence (Q9HCS2 whole entry, looked up): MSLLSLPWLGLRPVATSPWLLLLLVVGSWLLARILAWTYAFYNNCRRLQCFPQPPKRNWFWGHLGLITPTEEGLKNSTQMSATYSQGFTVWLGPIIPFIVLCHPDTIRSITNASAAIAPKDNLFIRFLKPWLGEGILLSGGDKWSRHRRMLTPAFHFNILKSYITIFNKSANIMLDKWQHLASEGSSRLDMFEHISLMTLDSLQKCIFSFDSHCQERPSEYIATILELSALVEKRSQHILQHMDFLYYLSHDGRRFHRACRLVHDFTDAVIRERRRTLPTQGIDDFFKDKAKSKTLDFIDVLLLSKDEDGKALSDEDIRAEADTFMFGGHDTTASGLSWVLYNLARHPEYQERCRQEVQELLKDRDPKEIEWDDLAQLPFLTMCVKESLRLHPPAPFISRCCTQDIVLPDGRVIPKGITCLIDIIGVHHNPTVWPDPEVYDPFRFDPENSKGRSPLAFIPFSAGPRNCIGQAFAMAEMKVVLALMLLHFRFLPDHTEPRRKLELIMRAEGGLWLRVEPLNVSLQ
# Procedure, shortened: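 Cell-free fluorescence assay of recombinant human CYP4F12 activity on a specific substrate, read 0.5 h after dosing. Primary screen in duplicate at 10 uM, then concentration series for actives; loss of signal fitted against acetonitrile negative control.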
# [8] = molecular target: human Acetylcholinesterase (AChE), ACHE (gene 43) (UniProt P22303); assay: NVS_ENZ_hAChE: NovaScreen (NVS) Enzymatic Assay for human Acetylcholinesterase (AChE) (AID 2283129)
# human Acetylcholinesterase (AChE), ACHE (gene 43), sequence (P22303 whole entry, looked up): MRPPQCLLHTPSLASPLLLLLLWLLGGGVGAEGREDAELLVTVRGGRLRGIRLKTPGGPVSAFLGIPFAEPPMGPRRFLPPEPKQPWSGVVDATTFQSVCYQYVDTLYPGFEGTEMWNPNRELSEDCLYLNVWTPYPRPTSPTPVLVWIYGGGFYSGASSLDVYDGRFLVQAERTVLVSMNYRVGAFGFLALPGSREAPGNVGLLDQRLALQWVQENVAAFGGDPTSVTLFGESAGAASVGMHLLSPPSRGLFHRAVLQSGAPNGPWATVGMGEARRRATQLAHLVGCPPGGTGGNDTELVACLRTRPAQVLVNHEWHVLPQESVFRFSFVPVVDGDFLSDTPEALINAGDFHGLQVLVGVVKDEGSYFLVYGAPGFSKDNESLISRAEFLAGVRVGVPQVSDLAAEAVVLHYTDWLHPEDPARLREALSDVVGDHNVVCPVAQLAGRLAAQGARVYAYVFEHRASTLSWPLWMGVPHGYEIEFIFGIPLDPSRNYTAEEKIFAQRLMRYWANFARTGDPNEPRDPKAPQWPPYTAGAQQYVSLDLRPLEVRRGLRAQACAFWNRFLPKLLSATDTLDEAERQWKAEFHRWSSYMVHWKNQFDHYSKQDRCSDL
# Procedure, shortened: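 Cell-free colorimetric enzyme-activity assay; compounds read 0.33 hour after dosing, loss of signal vs DMSO baseline. Primary screen in duplicate at 25 uM single concentration, with active compounds retested in concentration series.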
smiles,measurement,setting,value
O=S1(=O)OCC2C(CO1)C1(Cl)C(Cl)=C(Cl)C2(Cl)C1(Cl)Cl (centres undefined),AC50,[1],2.43 µM (active)
CC(C)Nc1ccc(Nc2ccccc2)cc1,AC50,[2],2.66 µM (active)
same,AC50,[1],3.42 µM (active)
CCOP(=S)(Oc1ccc([N+](=O)[O-])cc1)c1ccccc1 (centres undefined),AC50,[2],5.15 µM (active)
same,AC50,[3],3.84 µM (active)
same,AC50,[1],0.198 µM (active)
CO/N=C(/C(=O)OC)c1ccccc1COc1ccccc1C,AC50,[2],6.5 µM (active)
same,AC50,[1],2.85 µM (active)
same,AC50,[4],4.24 µM (active)
same,outcome,"rat CYP2B1, gene 24300",inactive
same,AC50,"rat CYP3A1, gene 25642",6.96 µM (active)
same,AC50,[5],6.28 µM (active)
CCOP(=S)(OCC)SCSCC,AC50,[1],9.32 µM (active)
CSC(C)(C)C=NO,outcome,[2],inactive
same,outcome,[3],inactive
same,outcome,[1],inactive
CCOP(=S)(OCC)SCn1nnc2ccccc2c1=O,AC50,[2],1.43 µM (active)
same,AC50,[1],3.57 µM (active)
O=c1ssc(Cl)c1Cl,outcome,"rat CYP2B1, gene 24300",inactive
O=P(OCC(Br)CBr)(OCC(Br)CBr)OCC(Br)CBr (centres undefined),AC50,[1],4.35 µM (active)
same,outcome,[6],inactive
CCC1(c2ccccc2)C(=O)N=C(O)NC1=O (centres undefined),outcome,[7],inactive
C=CC(=O)OCC(CC)(COC(=O)C=C)COC(=O)C=C,AC50,[1],2.4 µM (active)
O=[N+]([O-])c1ccccc1,outcome,[7],inactive
c1ccc2c(c1)Nc1ccccc1S2,AC50,[2],6.5 µM (active)
same,AC50,[1],6.45 µM (active)
O=P1(N(CCCl)CCCl)NCCCO1 (centres undefined),outcome,[7],inactive
Nc1ccc2ccccc2c1,AC50,[1],2.58 µM (active)
Cc1ccc2c(c1N)C(=O)c1ccccc1C2=O,AC50,[2],0.0118 µM (active)
same,outcome,[3],inactive
same,AC50,[1],3.02 µM (active)
CC(Cc1ccc(OCC(=O)O)cc1)NCC(O)c1csc(C(F)(F)F)n1 (centres undefined),outcome,[1],inactive
CCNc1nc(Cl)nc(NC(C)(C)C)n1,AC50,[1],6.82 µM (active)
Cc1ccc([N+](=O)[O-])cc1C,AC50,[1],2.77 µM (active)
CCCCOCCOP(=O)(OCCOCCCC)OCCOCCCC,outcome,[1],inactive
ClC1=C(Cl)C2(Cl)C3C(Cl)C(Cl)CC3C1(Cl)C2(Cl)Cl (centres undefined),AC50,[1],6.11 µM (active)
c1ccc2c(c1)sc1ccccc12,outcome,[6],inactive
CC1(C)CN=C(NN=C(/C=C/c2ccc(C(F)(F)F)cc2)/C=C/c2ccc(C(F)(F)F)cc2)NC1,outcome,[3],inactive
CCCCCCCc1ccc(O)cc1,outcome,[1],inactive
CCOC(=O)c1ccccc1C(=O)OCC,outcome,[3],inactive
O=P(Oc1ccccc1)(Oc1ccccc1)Oc1ccccc1,AC50,[1],0.872 µM (active)
CCCCN(CCCC)SN(C)C(=O)Oc1cccc2c1OC(C)(C)C2,AC50,[2],16.8 µM (active)
same,outcome,[1],inactive
same,AC50,[8],1.31 µM (active)
